# This is a sample that favours compounds with a hit; in the whole collection about 2.4% have one here.
# Pol kappa inh – inhibitors of human DNA polymerase kappa; purified Pol kappa, fluorescent DNA synthesis assay, 10 min; 400,000 compounds, 0.53% hits; Q9UBT6; Potency, µM (series often up to 107 µM), for the others: at the top dose activity, negative = inhibition, most hits filed as inhibitors; further: on the % scale 0 is the no-effect control and ±100 the full control effect
#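 10 nM Pol kappa was preincubated with compounds for 15 min at room temperature. Reaction started with 50 nM (final) substrate. Fluorescence read kinetically at 0 and 10 min.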
# Pol eta inh – blocks human DNA polymerase eta activity; Q9Y253; recombinant Pol eta, fluorescent DNA replication assay; Potency, µM (highest dose often 114 µM), inactives show at the top dose activity change, negative = inhibition, actives largely listed as inhibitors; 390,000 compounds, 1.2% hits; AID 588591; further: on the % scale 0 is the no-effect control and ±100 the full control effect
#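 Pol eta at 10 nM preincubated with compounds 15 min at room temperature; reaction started with fluorescent substrate (50 nM final) and read kinetically at 0 and 10 min.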
# L3MBTL1 block – blocks human L3MBTL1 | AlphaScreen L3MBTL1–H3K9me1 peptide binding | Potency, µM (doses to about 57.1 µM), for the others: at the highest dose activity, negative = inhibition, most hits filed as inhibitors | 230,000 compounds, 0.66% hits | AID 485360; further: on the % scale 0 is the no-effect control and ±100 the full control effect; nearly all actives have a fitted effect of over 60% in size
#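 AlphaScreen proximity signal between nickel-chelate acceptor and streptavidin donor beads (final 10 ug/mL) reports binding of 50 nM L3MBTL1 to 75 nM biotin-H3 K9me1 peptide; complex incubated with compounds 30 min at room temperature; cefsulodin titration as control.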
# POLI inh – blocks human DNA polymerase iota activity; Q9UNA4; Pol iota fluorescent replication assay, 10 min; Potency, µM (titrated, usually from 115 µM), without a hit: at the highest dose activity, negative = inhibition, usual class: inhibitors; 390,000 compounds, 1% hits
#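 Pol iota at 10 nM preincubated 15 min with compounds at room temperature; reaction started with fluorescent substrate, 50 nM final. Fluorescence read kinetically at 0 and 10 min; buffer-only wells as negative control.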
# POLB inh – inhibitors of human DNA polymerase beta | Potency, µM (doses to about 114 µM), without a hit: at the highest dose activity change, negative = inhibition, hits mostly inhibitors | 340,000 compounds, 1.3% hits | P06746 | Pol beta primer extension/strand displacement, fluorescence kinetic; further: on the % scale 0 is the no-effect control and ±100 the full control effect
#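 Kinetic readout of DNA synthesis with strand displacement by Pol beta. Compound and 10 nM enzyme sit 15 min at room temperature; 50 nM substrate starts the reaction, read immediately and at 10 min.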
# Numbers without * were called inactive; ? = inconclusive; . = no result shown; [ ] = dose if it differs, or a comment. The call rests on the fitted dose curve; in most records, active means well fitted curve in the direction sought with a large enough effect; inconclusive means small, poorly fitted or top-dose-only effect, or another doubt; inactive means no such curve, though single readings can be large; an effect the other way counts as inactive or inconclusive. Potency means the concentration at half of the fitted maximal effect.
SMILES,Pol kappa inh,Pol eta inh,L3MBTL1 block,POLI inh,POLB inh
COc1ccc(-c2nc(CCNC(=O)c3c(F)cccc3Cl)cs2)cc1,-4.0%[60.1 µM],-22.4%,.,7.8%,7.1%
O=C(O)[C@H]1O[C@@H](Oc2ccc3ccc(=O)oc3c2)[C@H](O)[C@@H](O)[C@@H]1O,17.0%[60.1 µM],.,.,.,.
O=C(Nc1ccccc1C(F)(F)F)NC1(C(=O)N2CCOCC2)CCCCC1,50.1µM*,?,.,14.1µM*,.
CCCCC(=O)c1ccc(O)cc1,-2.2%,-15.0%,.,43.8%,-10.6%
CNC(=O)c1c(NC(=O)c2nc3ccccc3s2)sc2c1CCC2,.,.,.,.,44.7µM*
CCOC(=O)c1noc2nc(C)n(CC(=O)Nc3ccc(OC)c(Cl)c3)c(=O)c12,3.8%[60.1 µM],-9.3%,.,10.0%,20µM*
O=C(COc1ccccc1/C=C\c1nc(O)c([N+](=O)[O-])c(=O)[nH]1)Nc1ccccc1,-11.2%,28.2µM*,-20.9%,?,-3.0%
Cc1ccc(C(=O)OC2=C(C(=O)c3ccccc3)N(C)S(=O)(=O)c3ccccc32)cc1,-10.9%,-18.9%,.,89.1µM*,?
CN1CCN(S(=O)(=O)c2cccc(C(=O)Nc3sccc3C(N)=O)c2)CC1,?,44.7µM*,-7.6%,44.7µM*,.
O=c1c(O)c(-c2ccc(O)cc2)oc2cc(O)cc(O)c12,-30.1%,25.1µM*,.,79.4µM*,.
COc1ccc(C(=O)OCC(=O)Nc2sccc2C(N)=O)cc1OC,3.8%,-15.4%,4.4%,-9.1%,19.8%
CCOCCCNC(=O)Cc1ccc(-n2c(CC)nc3cccnc32)cc1,-2.0%,-18.5%,.,25.3%,21.7%
O=C(N/N=C/c1ccccn1)c1cc(-c2ccc(Cl)s2)[nH]n1,-6.9%,-10.9%,.,27.0%,35.5µM*
COc1ccc(CNC(=O)c2cnc(N3CCCC3)nc2C)cc1,-9.8%[60.1 µM],.,.,19.8%,22.0%
COc1ccc(/C=C2\COc3ccccc3C2=O)cc1OC,-5.8%,?,-1.2%,25.1µM*,7.1%
Cc1ccc(-c2cc(C(=O)N3CCOCC3)c3ccccc3n2)o1,-21.6%,-13.9%,3.6%,79.4µM*,.
CC(=O)c1ccc2noc(-c3ccccc3)c2c1,12.3%,-6.4%,-4.7%,33.8%,19.9%
S=C(NCc1ccccc1)NCc1ccco1,-14.7%,9.3%,.,-24.5%,26.9%
Cc1c(CC(=O)NCCc2ccccc2F)c(=O)oc2c(C)c3occ(C(C)(C)C)c3cc12,7.5%,-8.6%,.,-4.4%,21.0%
O=C1c2ccccc2C(=O)c2c1cccc2N1CCCC1,-19.9%,-19.9%,8.91µM*,?,-0.3%
N/C(=C\C(=O)c1cc(Cl)ccc1O)C(Cl)(Cl)Cl,0.0%,50.1µM*,-21.9%,?,13.3%
Nc1ccc(Cc2ccc(C=O)cc2)cc1,-18.3%,.,.,29.7%,.
Cn1cnc([N+](=O)[O-])c1SCC(=O)NN,?,-2.1%,10.3%,79.4µM*,-21.1%
CC(=O)n1cc(C=O)c2ccccc21,0.4%,.,.,31.3%,.
COc1ccc([N+](=O)[O-])cc1NC(=O)CS(=O)(=O)c1ccc(C)cc1,-9.0%,-5.7%,3.1%,-7.7%,1.7%
COc1ccc(N=C2S/C(=C\c3cc(C)n(C)c3C)C(=O)N2CC(C)C)cc1,-7.6%,-14.8%,-21.9%,-5.6%,-0.3%
C=CC(C)(C)c1c(O)c(CC=C(C)C)c(O)c2c(=O)c3ccc(O)c(O)c3oc12,-17.4%,-5.3%,.,-13.9%,.
O=C(Nc1ccc(C(F)(F)F)cc1)c1ccc2nc[nH]c2c1,-0.9%,-11.3%,1.5%,-28.0%,-0.7%
CC(=O)N[C@@H](CC(C)C)C(=O)N[C@@H](CCCNC(=N)N)C(=O)N[C@@H](Cc1cnc[nH]1)C(=O)N[C@@H](Cc1ccc(O)cc1)C(=O)N[C@@H](CC(C)C)C(=O)N[C@@H](CC(N)=O)C(=O)N[C@@H](CC(C)C)C(=O)N[C@@H](CC(C)C)C(=O)N[C@H](C(=O)N[C@@H](CCCNC(=N)N)C(=O)N[C@@H](CCC(N)=O)C(=O)N[C@@H](CCCNC(=N)N)C(=O)N[C@@H](Cc1ccc(O)cc1)C(N)=O)[C@@H](C)O,8.8%[60.1 µM],.,.,.,.
